Source: PubChem BioAssay (NCATS)
Inconclusive results are not listed. Calls of active or inactive are those of the source. Unless noted, calls come from the whole dose curve; as a rule, active = well fitted curve in the direction sought with a large enough effect; inconclusive = small, poorly fitted or top-dose-only effect, or another doubt; inactive = no such curve, though single readings can be large; an effect the other way counts as inactive or inconclusive.

How the values were obtained:
[1] = Cell Viability - BJ (AID 421; calls by dose curve;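 note: potency is the fitted concentration of half-maximal effect; cells exposed to compound for 40 hours at 37 °C before readout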); conditions: BJ fibroblast viability, qHTS
Outline: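 Quantitative HTS: ATP depletion in BJ cells after 40 hr compound exposure in complete culture medium, detected with CellTiter-Glo; AC50 from standard Hill fits.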

[2] = Cell Viability - Jurkat (AID 426;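 active = dose-dependent loss of cell ATP signal giving a full or clear fitted curve, ranked by lower potency value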; note: potency is the fitted concentration of half-maximal effect); conditions: qHTS
Outline: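 Jurkat (Clone E6-1) cells, 5000/well in complete medium, exposed to compounds for 40 hr at 37C; intracellular ATP measured by CellTiter-Glo luminescence after 20 min at room temperature. AC50 from Hill fits.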

[3] = Cell Viability - Hek293 (AID 427;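 active = compounds whose dose-response curve shows a full or clear partial loss of cell viability, called from curve shape rather than a numeric limit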;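 note: potency is the fitted concentration of half-maximal effect; cells exposed to compound for 40 hours at 37 °C before reading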); conditions: qHTS
Outline: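 AC50 values derive from Hill-modelled concentration-response of ATP-based luminescence, normalized between DMSO-only and 100 uM tamoxifen controls. Cells were exposed in complete culture medium for 40 hr at 37 °C before detection.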

[4] = Cell Viability - HepG2 (AID 433; calls by dose curve;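 note: potency is the fitted concentration of half-maximal effect; potency for ATP loss meaning cytotoxicity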); conditions: qHTS
Outline: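 In this qHTS format, a 40 h, 37 °C compound incubation of HepG2 cells in complete medium precedes a 20 min CellTiter-Glo step at room temperature. Tamoxifen and doxorubicin serve as positive controls; Hill-equation fits yield AC50.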

[5] = Cell Viability - MRC5 (AID 434; calls by dose curve;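 note: potency is the fitted concentration of half-maximal effect; potency reflects cytotoxicity seen as loss of intracellular ATP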); conditions: MRC5 lung fibroblast viability, qHTS
Outline: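 MRC5 normal human lung fibroblasts, 1500 cells/well, exposed to compound for 40 hr at 37 C. Cellular ATP was read by CellTiter-Glo luminescence; data normalized to DMSO and 100 uM tamoxifen, with AC50 from Hill fits.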

[6] = Cell Viability - SK-N-SH (AID 435; calls by dose curve;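 note: potency is the fitted concentration of half-maximal effect; compound exposure lasted 40 h at 37 °C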); conditions: SK-N-SH neuroblastoma cell viability qHTS
Outline: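 Human neuroblastoma line, 40 h exposure at 37 °C, ATP quantified via luciferase luminescence; DMSO and 100 uM tamoxifen define 0 and 100% inhibition for AC50 fitting.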

[7] = molecular target: Mitogen-activated protein kinase 10 (Mus musculus) (UniProt Q61831); experiment: JNK3 AlphaScreen Assay (AID 530; active = well fitted curve in either direction with a large enough effect, not every such curve was filed as active;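 note: kinase came from lysate of stimulated human HepG2 cells; signal reports phosphorylation of biotinylated GST-cJun 1-79 at Ser73 with 10 µM ATP; % is set by controls: 0 for no effect and ±100 for the full control effect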); conditions: JNK3 lysate, c-Jun phosphorylation; series mostly up to 57.1 µM
Outline: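 Pre-activated (IL-1β/TNFα) JNK3 in HepG2 lysates phosphorylates biotin-GST-cJun(1-79), 10 uM ATP; anti-phospho-cJun(Ser73) AlphaScreen read at room temperature, pH 7.6 Tris buffer. Compounds pre-incubated 15 min as titrations.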

[8] = Cell Viability - N2a (AID 540); conditions: N2a mouse neuroblastoma cell viability; activity change, negative = cytotoxicity: at 92.2 µM (top of the series);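 note: plate controls were DMSO alone for no effect and tamoxifen control for full effect; nearly all actives have a fitted effect of over 45% in size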
Outline: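 Mouse neuroblastoma N2a cells, 1500/well, exposed to compounds 40 h at 37 °C in complete medium. Viability measured as cellular ATP by CellTiter-Glo luminescence; AC50 from Hill fits of concentration-response.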

[9] = Cell Viability - NIH 3T3 (AID 541); conditions: NIH 3T3 cell viability, qHTS; activity change, negative = cytotoxicity: at 92.2 µM (top of the series);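 note: plate controls were DMSO alone for no effect and tamoxifen positive control for full effect; nearly all actives have a fitted effect of over 25% in size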
Outline: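 Mouse NIH 3T3 fibroblasts, 1000 cells/well, rested 5 hr at 37 °C, then exposed to compound for 40 hr at 37 °C in complete medium. Viability read as intracellular ATP by CellTiter-Glo luminescence; AC50 from Hill-equation fits of concentration-response data.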

[10] = Cell Viability - HUV-EC-C (AID 542); conditions: HUV-EC-C endothelial cell viability, qHTS; series mostly up to 92.2 µM; note: % is set by controls: 0 for no effect and ±100 for the full control effect; nearly all actives have a fitted effect of over 35% in size
Outline: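 HUV-EC-C human vascular endothelial cells, 1000/well, exposed to compound for 40 hr at 37 °C in complete medium. Intracellular ATP was read by CellTiter-Glo luminescence. AC50 came from Hill-equation fits of concentration-response data.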

[11] = Cell Viability - H-4-II-E (AID 543); conditions: H-4-II-E rat hepatoma viability; series mostly up to 92.2 µM; note: % is set by controls: 0 for no effect and ±100 for the full control effect; nearly all actives have a fitted effect of over 35% in size
Outline: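 Rat hepatoma H-4-II-E cells, 1500 per well, treated 40 h at 37 °C in complete medium. Cellular ATP read by CellTiter-Glo luminescence; AC50 from Hill fits of concentration-response.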

[12] = Cell Viability - SH-SY5Y (AID 544); conditions: SH-SY5Y neuroblastoma cell viability; viability change, negative = cytotoxic: at 92.2 µM (top of the series); note: nearly all actives have a fitted effect of over 55% in size
Outline: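 SH-SY5Y human neuroblastoma cells (1500/well) incubated 5 h, then compound-treated 40 h at 37 °C in complete medium. Viability read as intracellular ATP by CellTiter-Glo luminescence after 20 min; AC50 from Hill-equation fits of qHTS concentration-response.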

[13] = Cell Viability - Renal Proximal Tubule (AID 545); conditions: renal proximal tubule cells viability, primary cells of rat origin; series mostly up to 91.7 µM; note: nearly all actives have a fitted effect of over 40% in size
Outline: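 In this qHTS format, normal rat kidney-derived proximal tubule cells in complete culture medium receive compound titrations, then sit 40 hours at 37 °C before luciferase-based ATP quantitation; potency is reported as AC50 from concentration-response curves.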

[14] = Cell Viability - Mesenchymal (AID 546); conditions: mesenchymal cells viability, qHTS; series mostly up to 91.7 µM;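 note: cells exposed to compound for 40 hours before reading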
Outline: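 Human kidney mesenchymal cells from normal renal glomeruli, 1000 cells/well, rested 5 hr at 37 °C, then treated 40 hr at 37 °C in complete medium. Cellular ATP read by CellTiter-Glo luminescence; AC50 from Hill-equation fits.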

[15] = Cellular Toxicity (caspase-3) HepG2 (AID 654); conditions: HepG2 caspase-3 activation, luminescence; series mostly up to 92.2 µM;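 note: cells exposed to compound for 16 hours before reading; 0% = DMSO alone and 100% = caspase signal from 100 µM tamoxifen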
Outline: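 HepG2 cells (1500/well) were treated 16 h at 37 °C in complete medium, then caspase 3/7 activity was read by Caspase-Glo luminescence. Data were normalized to DMSO and 100 uM tamoxifen; AC50 came from Hill-equation fits of qHTS concentration-response.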

[16] = Cellular Toxicity (caspase-3) HUV-EC-C (AID 656); conditions: HUV-EC-C cells, caspase-3 activation (apoptosis), vehicle = 0, 100 µM tamoxifen = 100%; series mostly up to 92.2 µM;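 note: cells exposed to compound for 16 h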
Outline: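 Concentration-dependent caspase 3/7 induction was assessed in HUV-EC-C cells exposed for 16 hours. Data scaled between DMSO and tamoxifen (100 uM) controls.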

[17] = Cellular Toxicity (caspase-3) SHSY5Y (AID 657); conditions: SH-SY5Y caspase-3 activation, DMSO zero, 10 µM staurosporine = 100%; series mostly up to 91.7 µM;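 note: cells exposed to compound for 16 hours at 37 °C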
Outline: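 Readout: caspase-cleaved peptide-aminoluciferin substrate driving luciferase light in SH-SY5Y neuroblastoma cells after 16 h treatment. Response normalized to DMSO and 10 uM staurosporine controls.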

[18] = Cellular Toxicity (caspase-3) BJ (AID 658); conditions: BJ fibroblasts, luminescence, normalized: DMSO 0%, staurosporine 100%; series mostly up to 91.7 µM
Outline: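 BJ human foreskin fibroblasts, 1000 cells/well, treated 16 hours at 37 °C in complete medium; caspase 3/7 activity by Caspase-Glo luminescence after 1 hr at room temperature. Normalized to DMSO and 10 uM staurosporine; AC50 from Hill fits.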

[19] = Cellular Toxicity (caspase-3) MRC-5 (AID 659); conditions: MRC-5 cells, luminescence, normalized: DMSO 0%, 10 µM staurosporine 100%; series mostly up to 91.7 µM;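 note: cells exposed to compound for 16 h at 37 °C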
Outline: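 MRC-5 human normal lung fibroblasts, 1500 cells/well, treated 16 h at 37 °C in complete medium. Caspase 3/7 measured by Caspase-Glo luminescence after 1 h at room temperature. Normalized to DMSO and 10 uM staurosporine; AC50 from Hill fit.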

[20] = Cellular Toxicity (caspase-3) Jurkat (AID 655); conditions: Jurkat caspase-3 activation, luminescence; caspase-3 activation: at 92.2 µM (top of the series), DMSO = 0%, tamoxifen = 100%;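 note: cells exposed to compound for 16 h at 37 °C before reading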
Outline: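 qHTS in human Jurkat T-cell leukemia line: 16 hr compound treatment at 37 °C, caspase-3/7 activity measured by Caspase-Glo luminescence. AC50 derived from Hill equation.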

O=C1OC(=O)c2cc([N+](=O)[O-])ccc21
inactive: Potency [1] > 92 µM | Potency [2] > 92 µM | Potency [3] > 92 µM | Potency [4] > 92 µM | Potency [5] > 92 µM | Potency [6] > 92 µM | outcome [7] | activity change, negative = cytotoxicity [8] -2.26% | Potency [9] | Potency [10] | Potency [11] | Potency [12] | Potency [13] | Potency [14] | Potency [15] | outcome [16] | outcome [17] | outcome [18] | outcome [19]

CCC(C)(C)C
inactive: Potency [1] > 92 µM | Potency [2] > 92 µM | Potency [3] > 92 µM | Potency [4] > 92 µM | Potency [5] > 92 µM | Potency [6] > 92 µM | outcome [7] | activity change, negative = cytotoxicity [8] -21.6% | Potency [9] | Potency [10] | Potency [11] | Potency [12] | Potency [13] | Potency [14] | Potency [15] | caspase-3 activation [20] -0.787% | outcome [17] | outcome [18] | outcome [19]

CCCCCCC=O
inactive: Potency [1] > 92 µM | Potency [2] > 92 µM | Potency [3] > 92 µM | Potency [4] > 92 µM | Potency [5] > 92 µM | Potency [6] > 92 µM | outcome [7] | activity change, negative = cytotoxicity [8] -2.45% | Potency [9] | Potency [10] | Potency [11] | Potency [12] | Potency [13] | Potency [14] | caspase-3 activation [20] 0.767% | outcome [16] | outcome [17] | outcome [18] | outcome [19]

Cc1ccc(C)c(N)c1
inactive: Potency [1] > 92 µM | Potency [2] > 92 µM | Potency [3] > 92 µM | Potency [4] > 92 µM | Potency [5] > 92 µM | Potency [6] > 92 µM | outcome [7] | activity change, negative = cytotoxicity [8] -15.8% | Potency [9] | Potency [10] | Potency [11] | Potency [12] | Potency [13] | Potency [14] | Potency [15] | outcome [17] | outcome [18] | outcome [19]

c1ccc2n[nH]nc2c1
inactive: Potency [1] > 92 µM | Potency [2] > 92 µM | Potency [3] > 92 µM | Potency [4] > 92 µM | Potency [5] > 92 µM | Potency [6] > 92 µM | outcome [7] | activity change, negative = cytotoxicity [8] -2.18% | Potency [9] | Potency [10] | Potency [11] | Potency [12] | Potency [13] | Potency [14] | Potency [15] | outcome [16] | outcome [17] | outcome [18] | outcome [19]

Cc1cccc2sc(N)nc12
inactive: Potency [1] > 92 µM | Potency [2] > 92 µM | Potency [3] > 92 µM | Potency [4] > 92 µM | Potency [5] > 92 µM | Potency [6] > 92 µM | outcome [7] | activity change, negative = cytotoxicity [8] -1.12% | Potency [9] | Potency [10] | Potency [11] | Potency [12] | Potency [13] | Potency [14] | Potency [15] | outcome [17] | outcome [18] | outcome [19]

S=C([S-])NCCNC(=S)[S-].[Zn+2]
inactive: Potency [1] > 92 µM | Potency [2] > 92 µM | Potency [3] > 92 µM | Potency [4] > 92 µM | Potency [5] > 92 µM | Potency [6] > 92 µM | outcome [7] | activity change, negative = cytotoxicity [8] -5.49% | Potency [9] | Potency [10] | Potency [11] | Potency [12] | Potency [13] | Potency [14] | Potency [15] | caspase-3 activation [20] 5.46% | outcome [17] | outcome [18]

C1CCOC1
inactive: Potency [1] > 92 µM | Potency [2] > 92 µM | Potency [3] > 92 µM | Potency [4] > 92 µM | Potency [5] > 92 µM | Potency [6] > 92 µM | outcome [7] | activity change, negative = cytotoxicity [8] 3.61% | Potency [9] | Potency [10] | Potency [11] | Potency [12] | Potency [13] | Potency [14] | caspase-3 activation [20] -0.19% | outcome [17] | outcome [18] | outcome [19]

CCOC(=O)C(C)C(C)=O (stereo not drawn)
inactive: Potency [1] > 92 µM | Potency [2] > 92 µM | Potency [3] > 92 µM | Potency [4] > 92 µM | Potency [5] > 92 µM | Potency [6] > 92 µM | outcome [7] | activity change, negative = cytotoxicity [8] 0.646% | Potency [9] | Potency [10] | Potency [11] | Potency [12] | Potency [13] | Potency [14] | caspase-3 activation [20] 3.08% | outcome [16] | outcome [17] | outcome [18] | outcome [19]

C/C=C1\CC2C=CC1C2 (stereo not drawn)
inactive: Potency [1] > 92 µM | Potency [2] > 92 µM | Potency [3] > 92 µM | Potency [4] > 92 µM | Potency [5] > 92 µM | Potency [6] > 92 µM | outcome [7] | activity change, negative = cytotoxicity [8] 4.82% | Potency [10] | Potency [11] | Potency [12] | Potency [13] | Potency [14] | Potency [15] | caspase-3 activation [20] -1.14% | outcome [17] | outcome [18] | outcome [19]

ClC/C=C/CCl
inactive: Potency [1] > 92 µM | Potency [2] > 92 µM | Potency [3] > 92 µM | Potency [4] > 92 µM | Potency [5] > 92 µM | Potency [6] > 92 µM | outcome [7] | activity change, negative = cytotoxicity [8] -2.88% | Potency [9] | Potency [10] | Potency [11] | Potency [12] | Potency [14] | caspase-3 activation [20] 1.47% | outcome [16] | outcome [17] | outcome [18] | outcome [19]
